Our source for the Potency values is ChEMBL document CHEMBL1201862, “PubChem BioAssay data set” (2004).

Hit rate of the full screen: of about 400,000 compounds, about 2,100 (0.53%) were called active. Not shown: some 14% with an inconclusive outcome. This is one part of a sample in which actives are shown more often than they occur. The rule behind the calls is not given here.

For this assay, the target named is Ataxin-2 (Homo sapiens) (UniProt Q99700). The experiment in a line: qHTS for Inhibitors of ATXN expression. It is filed as functional. For orientation: qHTS replaces the single test concentration by a dilution series.
Ataxin-2 (Homo sapiens), sequence (Q99700 whole entry): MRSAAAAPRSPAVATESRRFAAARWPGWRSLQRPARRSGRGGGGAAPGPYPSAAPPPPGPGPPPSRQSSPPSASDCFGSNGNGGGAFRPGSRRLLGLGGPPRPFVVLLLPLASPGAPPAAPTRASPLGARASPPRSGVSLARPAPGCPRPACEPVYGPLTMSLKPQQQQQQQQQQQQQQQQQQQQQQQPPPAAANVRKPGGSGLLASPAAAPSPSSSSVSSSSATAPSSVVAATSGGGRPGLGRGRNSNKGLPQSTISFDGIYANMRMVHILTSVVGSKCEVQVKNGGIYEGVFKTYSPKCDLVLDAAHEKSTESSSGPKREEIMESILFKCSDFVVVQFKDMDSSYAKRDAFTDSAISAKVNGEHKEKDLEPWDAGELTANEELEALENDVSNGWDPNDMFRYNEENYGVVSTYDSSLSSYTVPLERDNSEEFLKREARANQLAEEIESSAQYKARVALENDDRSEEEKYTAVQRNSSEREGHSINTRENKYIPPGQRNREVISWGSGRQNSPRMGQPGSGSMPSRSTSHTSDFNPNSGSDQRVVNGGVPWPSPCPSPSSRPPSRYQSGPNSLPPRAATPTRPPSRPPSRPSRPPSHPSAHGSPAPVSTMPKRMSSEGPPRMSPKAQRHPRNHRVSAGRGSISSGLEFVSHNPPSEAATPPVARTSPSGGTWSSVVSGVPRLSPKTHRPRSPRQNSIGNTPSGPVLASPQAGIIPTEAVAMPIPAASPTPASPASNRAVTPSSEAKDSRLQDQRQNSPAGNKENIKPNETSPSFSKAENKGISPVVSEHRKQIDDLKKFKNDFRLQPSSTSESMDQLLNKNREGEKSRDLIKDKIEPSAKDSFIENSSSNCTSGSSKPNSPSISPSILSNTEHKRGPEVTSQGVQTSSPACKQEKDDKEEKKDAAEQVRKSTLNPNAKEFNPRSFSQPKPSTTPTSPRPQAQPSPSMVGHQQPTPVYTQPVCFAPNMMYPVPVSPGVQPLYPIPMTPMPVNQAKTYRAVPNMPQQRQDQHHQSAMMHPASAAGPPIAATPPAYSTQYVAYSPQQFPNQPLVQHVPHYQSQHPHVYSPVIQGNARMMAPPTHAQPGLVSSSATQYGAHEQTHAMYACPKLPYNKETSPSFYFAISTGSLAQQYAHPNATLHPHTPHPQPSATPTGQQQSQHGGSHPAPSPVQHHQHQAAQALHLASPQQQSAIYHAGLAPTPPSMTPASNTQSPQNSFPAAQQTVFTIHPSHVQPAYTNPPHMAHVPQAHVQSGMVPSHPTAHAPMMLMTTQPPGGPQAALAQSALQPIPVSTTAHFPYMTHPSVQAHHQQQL
On to `Cc1nn(C)c(C)c1N1C(=O)c2cccc3c(Br)ccc(c23)C1=O`, for which the Potency entry is “inactive”. As to `CC(=O)C1=NN(c2ccccc2)C(c2ccc3c(c2)OCO3)N1c1ccccc1` (stereo unspecified), the Potency result was “inactive”. Turning to `CC(=O)Nc1ccc(S(=O)(=O)[N-]c2nc3ccccc3nc2-[n+]2ccc(NC(=O)c3ccc(F)cc3)cc2)cc1`, the Potency result is “inactive”.

Turning to `CCN(C(=O)Cc1c(C(=O)O)n(CC)c2ccccc12)c1ccccc1C`, the Potency result is “inactive”.

For the molecule `COc1ccc(/N=c2\oc3cc(O)ccc3cc2C(=O)NCC2CCCO2)c(OC)c1` (stereo unspecified), the Potency result was “inactive”. In the case of `FC(F)(F)c1cc(CCN2C(S)=NC[C@@H]2Cc2ccccc2)cc(C(F)(F)F)c1`, the Potency was 39.8 µM (active). As to `N=c1c(S(=O)(=O)c2ccc(Cl)cc2)cc2c(=O)n3ccccc3nc2n1Cc1ccco1`, the Potency result is “inactive”. Regarding `CC(C)OC(=O)c1cc(NC(=S)Nc2ccc([N+](=O)[O-])cc2)cc(C(=O)OC(C)C)c1`, the Potency is 44.7 µM (active). For `O=[N+]([O-])c1ccc(-c2nc(NCC3CCCO3)c3ccccc3n2)cc1` (stereo unspecified), the Potency entry was “inactive”.

As for `CCOC(=O)/C=C/C(=O)Nc1ccc(S(=O)(=O)Nc2nccs2)cc1`, the Potency entry was “inactive”. Under `O=C(COC(=O)CCS(=O)(=O)c1ccccc1)Nc1ccccc1` stands “inactive”; under `Oc1nc2cc3ccccc3cc2nc1C(F)(F)F`, “inactive”; under `CN1C[C@@H]2[C@@H]3C(=O)N(Cc4ccccc4)C(=O)[C@@H]3[C@](Cc3ccccc3)(C1=O)N2C(=O)c1ccc(C(C)(C)C)cc1`, 15.8 µM (active). For the molecule `CCCCC[C@@H](C)N1C[C@H](COCc2ccccc2)Oc2cc(N3CCC[C@@H]3CO)ccc2S1(=O)=O`, the Potency is 39.8 µM (active). With `O=C(Cc1cc(O)nc(O)n1)NCCN1CCOCC1`, the Potency entry is “inactive”. Regarding `O=C(O)c1ccc(CP(=O)(c2ccccc2)c2ccccc2)cc1`, the Potency result is “inactive”. `C1=C/C(=N\C2CCCCC2)C=C2C1=NC13CCCCC1CC1=C(CCCC1)N23` (stereo unspecified): the Potency is 35.5 µM (active). With `COCCCNC(=S)N/N=C/c1ccc2c(c1)OCO2` the entry was “inactive”. With `CN(C)CCN/C=C1/C(=O)N(Cc2ccc3c(c2)OCO3)C(=O)c2ccccc21` the entry was “inactive”; with `O=C(Nc1ccc(C(F)(F)F)cc1)c1cc(S(=O)(=O)NC2CCCCCC2)ccc1F`, 35.5 µM (active). With `CC(=O)Nc1ccc(OC(F)(F)Cl)cc1` the entry was “inactive”; with `CC(C)(C)c1ccc(OCC(=O)Nc2ccc3c4c(cccc24)C(=O)NC3=O)cc1`, “inactive”; with `COc1cc(/C=C2/SC(=S)N(c3c(C)n(C)n(-c4ccccc4)c3=O)C2=O)ccc1O`, 31.6 µM (active). As for `CCN(CC)CCCNC(=O)CSc1nc(C)cc(C)n1`, the Potency entry is “inactive”. Regarding `CCCCN(CCCC)C(=O)c1cc2c(=O)n3cccc(C)c3nc2s1`, the Potency entry was “inactive”. Under `O=C(Nc1cccc(S(=O)(=O)N2CCCCCC2)c1)c1ccc(O)nc1` stands “inactive”; under `CCN(CC)CCCNc1oc(/C=C/c2ccccc2)nc1C#N`, “inactive”; under `COc1cccc(-c2cnc3c(NC(C)=O)cc(-c4cccc(NS(C)(=O)=O)c4)cn23)c1`, 28.2 µM (active). Take `COc1ccc(CCC(C)NCc2ccc(F)cc2)cc1` (stereo unspecified): the Potency entry was “inactive”. Consider `COc1ccc(-c2cc3ccc(OC(C)C(=O)O)cc3oc2=O)cc1` (stereo unspecified), for which the Potency result is “inactive”. As to `CNC(=O)c1cc2c(=O)n3cc(C)ccc3nc2n(C(C)C)c1=N`, the Potency entry is “inactive”.

Regarding `O=C(CSc1nc(O)c2ccccc2n1)Nc1ccc(N2CCOCC2)c(Cl)c1`, the Potency entry is “inactive”. With `COc1cccc(/C=C/C(=O)c2ccc(NC3=NCCCS3)cc2)c1`, the Potency was 39.8 µM (active). Turning to `CCN1/C(=C\c2ccc3ccccc3[n+]2CC)Sc2cc(C)ccc21`, the Potency is 44.7 µM (active). Regarding `O=C1C=CC(=O)N1CCCCCCN1C(=O)C=CC1=O`, the Potency is 25.1 µM (active). On to `CSc1ccc(/C=C/C(=O)OCC(=O)N2CCc3ccccc32)cc1`, for which the Potency entry was “inactive”.

Regarding `Cn1c(=O)c([N+](=O)[O-])c(Cl)c2ccccc21`, the Potency is 29.9 µM (active). With `Cc1ccc(S(=O)(=O)N2CCN(C(=O)c3cc(C4CC4)nc4c3cnn4C(C)C)CC2)cc1` the entry was “inactive”; with `O[C@H]1C[C@H](c2ccc(Cl)cc2)N(Cc2cccs2)C[C@@H]1n1cc(-c2ccc(F)cc2)nn1`, 25.1 µM (active); with `CCc1cccc(CC)c1N1C(=O)C2=C(SCCCS2)C1=O`, “inactive”.

Turning to `O=C1c2cccc3c(N4CCCCC4)ccc(c23)C(=O)N1c1ccccc1O`, the Potency entry was “inactive”. With `NC(Cc1ccc(C(F)(F)F)cc1)c1csc(NC(=O)Nc2ccccc2Cc2ccccc2)n1` (stereo unspecified) the figure was 35.5 µM (active); with `CC(NCc1cccc(OCc2ccccc2)c1)C(O)c1ccccc1` (stereo unspecified), 25.1 µM (active). For `CCOC(=O)c1cc2c(=O)n3ccccc3nc2n(Cc2ccco2)/c1=N\C(=O)c1ccc(C)c(C)c1`, the Potency result was “inactive”. In the case of `CCCCn1nc(NC(=O)CC)c2cc3cc(OC)ccc3nc21`, the Potency entry is “inactive”. For `COc1ccc(Sc2ccc(-c3nc4cnccn4c3NC3CCCCC3)cc2OC)cc1`, the Potency result is “inactive”. With `CC(=O)Nc1ccc2c(=O)n(-c3ccccc3)sc2c1` the figure was 25.1 µM (active).

`COc1ccc(S(=O)(=O)N2CCN(C(=O)c3cc4c(s3)CCCC4)CC2)cc1`: the Potency result was “inactive”.

As to `CC(C)Nc1ccc(Nc2ccnc3cc4ccccc4cc23)cc1`, the Potency was 31.6 µM (active). With `CCCCn1nc(NC(=O)c2cccs2)c2cc3cc(OC)ccc3nc21`, the Potency result is “inactive”.

Regarding `CCOC(=O)C1=C(COC(=O)COc2cccc(C)c2C)NC(=O)NC1C` (stereo unspecified), the Potency entry is “inactive”. As to `CC1(C)CNc2cc([N+](=O)[O-])ccc2S1`, the Potency result is “inactive”. As to `Cc1ccc(S(=O)(=O)N2CCN(CC(=O)N3CCCC3)CC2)c(C)c1`, the Potency result was “inactive”. As to `Nc1cccc2c1C(=O)N(CCOc1ccc(F)cc1)C2=O`, the Potency entry was “inactive”. As for `NNc1ncnc2sc3c(c12)CCC3`, the Potency entry is “inactive”. Take `O=C(NCCOC(=O)c1ccccc1)c1ccccc1`: the Potency entry was “inactive”. Regarding `CC(=O)N(C1=C(Cl)C(=O)c2ccccc2C1=O)C1CCCCC1`, the Potency result was “inactive”. Regarding `CCOC(=O)Cc1cnc(NC(=O)CSc2nc(C)c(CC)c(O)n2)s1`, the Potency result was “inactive”.

In the case of `COc1cc(C2Nc3ccc4ccccc4c3C3=C2C(=O)CC(C)(C)C3)ccc1OCC(=O)O` (stereo unspecified), the Potency result is “inactive”. Under `Clc1cccc(CNc2ccn3nc(-c4ccc(OCCN5CCOCC5)cc4)cc3n2)c1` stands 28.2 µM (active); under `O=C(COc1ccc(S(=O)(=O)N2CCOCC2)cc1Cl)NCc1ccc2c(c1)OCO2`, “inactive”; under `O=C(NCc1csc(-c2cccs2)n1)c1cccc(Cl)c1`, “inactive”. With `CC#CCN(Cc1ccco1)C(=O)C1CCC(=O)N(CCc2cccc(F)c2)C1` (stereo unspecified) the entry was “inactive”. Take `COc1ccc(-c2cc(-c3cccs3)nc3sc(C#N)c(N)c23)cc1`: the Potency result was “inactive”. For the molecule `Cn1cc(/C=C2\SC(=O)N(c3ccccc3)C2=O)c2ccccc21`, the Potency result was “inactive”. On to `CCCCCNCC(=O)Nc1cccc(C(=O)Nc2cccc(C(F)(F)F)c2)c1`, for which the Potency was 26.7 µM (active). In the case of `Cc1cc(C)n(-c2ccc(C(=O)N3CCC(CO)(Cc4ccccc4)CC3)cc2)n1`, the Potency entry was “inactive”. Under `COc1ccc(-c2cc(-c3ccc(N)cc3)nc(N)c2C#N)cc1OC` stands “inactive”. As to `CC(C)N1CCc2c(sc(NC(=O)Cc3ccccc3)c2C#N)C1`, the Potency result was “inactive”. Regarding `COc1ccc(-c2oc3ccccc3c(=O)c2OC(C)=O)cc1`, the Potency entry is “inactive”. With `COCCCNC(=O)c1c(N)n(-c2cccc(S(N)(=O)=O)c2)c2nc3ccccc3nc12` the entry was “inactive”; with `N#CC1=C(N)N2C(=C(C#N)C1c1ccc(Br)cc1)Nc1ccccc12` (stereo unspecified), “inactive”.

On to `COc1ccccc1NC(=O)c1c(C)nn(-c2ccccc2)c1Cl`, for which the Potency result is “inactive”. As for `COc1cccc(N2CCc3c(C)nc4ccc(Cl)cc4c32)c1`, the Potency entry is “inactive”. Regarding `Cc1ccc(S(=O)(=O)NNc2c3ccccc3nc3ccc(Cl)cc23)cc1`, the Potency entry was “inactive”. With `CSC1=NCCN1S(=O)(=O)c1ccc(F)cc1`, the Potency result is “inactive”. For `Cc1ccc(NC2=C(Cl)C(=O)c3ccccc3C2=O)cc1`, the Potency is 28.2 µM (active).

Take `O=C(N/N=C/c1sc(N2CCOCC2)nc1-c1ccccc1)c1ccc(O)cc1`: the Potency result was “inactive”. Consider `C=CCSc1nnc(C)c(/C=C/Nc2ccc(Cl)cc2)n1`, for which the Potency entry is “inactive”.

As to `CN1C(=O)/C(=C\c2ccc(N(C)C)cc2)OC1=S`, the Potency result was “inactive”. For the molecule `O=C(NC1CCCCCC1)c1cc2c(=O)n3ccccc3nc2s1`, the Potency entry was “inactive”.

In the case of `CCN(C(=O)COc1cccc2cccnc12)C1CCS(=O)(=O)C1` (stereo unspecified), the Potency result is “inactive”.

On to `CC(C)CC1c2[nH]c3ccccc3c2CCN1C(=O)CCC(=O)N(C)C` (stereo unspecified), for which the Potency result was “inactive”. With `C=Cc1ccc(Cn2c(C(=O)O)c(CNCc3cccs3)c3ccc(C)cc32)cc1` the figure was 25.1 µM (active); with `CCOc1cc2c(cc1/C=C1/NC(=O)N(CC(=O)OC)C1=O)OCO2`, “inactive”; with `COc1ccc(-c2c(C(F)(F)F)nn3c(O)cc(-c4ccccc4)nc23)cc1`, “inactive”. Consider `CCCS(=O)(=O)c1ccc(COC(=O)c2cccc(NC(=O)C(C)C)c2)cc1`, for which the Potency entry was “inactive”.

Turning to `CN(C)c1ccnc2sc(C(=O)c3ccc(Br)cc3)c(N)c12`, the Potency entry was “inactive”. Take `Cn1c(CNc2ccccc2O)nc2ccccc21`: the Potency entry was “inactive”.

As to `c1ccc(N2N=C(c3cccs3)CC2c2ccco2)cc1` (stereo unspecified), the Potency result was “inactive”. With `COc1ccccc1N1C(=O)C2C(C(=O)c3ccccc3)=NN(c3ccccc3)C2C1=O` (stereo unspecified) the entry was “inactive”.

For `Nc1[nH]c(C(=O)c2ccccc2)c(-c2ccc(Cl)c(F)c2)c1C(=O)NCCc1c[nH]c2ccccc12`, the Potency was 35.5 µM (active). Take `Cc1cccc(CN2CCN(C(=O)CCl)CC2)c1`: the Potency was 35.5 µM (active). Under `COc1cccc(C(=O)C(C#N)=C(SC)SC)c1` stands 14.1 µM (active); under `N#Cc1c(N)n(CCOC(=O)c2cccc([N+](=O)[O-])c2)c2nc3ccccc3nc12`, “inactive”; under `Cc1noc(C)c1-c1nnc(-c2ccc(OC(F)(F)F)cc2)o1`, “inactive”. Turning to `Cc1c(NC(=O)CCC2CCCCC2)cc(C(=O)N2CCOCC2)cc1[N+](=O)[O-]`, the Potency result was “inactive”. For `CCCn1c(N)c(C(=O)CSc2nncs2)c(=O)[nH]c1=O`, the Potency entry was “inactive”. Turning to `CCN(CC)CCOc1ccc2c(c1)C(=NNC(=O)c1ccccn1)c1cc(OCCN(CC)CC)ccc1-2`, the Potency is 39.8 µM (active). With `Nc1c(C(=O)Nc2ccccc2Br)sc2nc(-c3cccs3)ccc12` the entry was “inactive”; with `O=C(NCC1CCCCC1)C1(CC2CC(c3ccc(Cl)cc3)=NO2)CCNCC1` (stereo unspecified), 39.8 µM (active).
